# Assay results as given in PubChem BioAssay (NCI).
# Several values for one entry are separate records, joined by “and”; a condition that tells them apart may be missing. Identical values can stand only once. About 83,000 compounds went through this panel and 20% of them were active in at least one assay; those are over-represented in the sample as a whole.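 Plates (96-well) were seeded with cells, treated with compound at one concentration, and incubated for 48 hours before percent growth was determined.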 Unmarked numbers belong to inactive results. Activity calls are given as the source filed them. Rule for the calls: active = growth percent below 10; inactive = the rest.
# System: MDA-MB-468 breast
# Assay: NCI-60 one-dose screen, 48 h (100 = growth as untreated, 0 = no growth, -100 = all killed)
# Details: 10 µM unless noted
row,Structure (SMILES),growth
1,C/C(=C(/c1ccccc1)c1ccc(N2C(=O)c3cccc4c(N5CCN(C)CC5)ccc(c34)C2=O)cc1)c1ccccc1,42.5%
2,Cc1cccc(-[n+]2noc(N)n2)c1,96.4%
3,CC12CCC(O)CC1=CCC1C2CCC2(C)C3=NN=CC3CC12 (stereo not given),92.1%
4,COc1cc(-c2nc(-c3nc4ccc(Cl)cc4[nH]3)cc3c2[nH]c2ccccc23)cc(OC)c1OC,44.1%
5,Cc1nccc2c3ccc(OCc4cn(-c5ccc(Cl)cc5)nn4)cc3n(CCCc3ccccc3)c12,10.6%
6,COc1cccc(CCC2C(=O)CCCC2=O)c1,115%
7,COc1cc(-c2nn(-c3cccc(NC(=O)c4ccc(N5CCOCC5)c(C(F)(F)F)c4)c3)cc2-c2ccncc2)ccc1Cl,-37.8% (active)
8,CC(=O)c1ccc(Nc2nccc(-c3ccc4ccccc4c3)n2)cc1,76.8%
9,CO[C@H](C(=O)N[C@@H](CCCCNC(=O)OCc1ccccc1)C(=O)OC(C)(C)C)[C@@H]1Cc2cc3cc(OC4CC(OC5CC(O)C(O)C(C)O5)C(O)C(C)O4)c(C)c(O)c3c(O)c2C(=O)[C@H]1OC1CC(OC2CC(OC3CC(C)(O)C(O)C(C)O3)C(O)C(C)O2)C(O)C(C)O1 (stereo not given in full),-37.5% (active)
10,COCCc1n(Cc2ccc3ccccc3c2)c2ccccc2[n+]1Cc1ccc2ccccc2c1,-23.4% (active)
11,Cc1ccc(C(=O)NN)cc1,106%
12,C/C(=C(/C)C1CC1CCNC1CCC(NC(=O)OC(C)(C)C)CC1)c1ccccc1 (stereo not given),35.3%
13,CCOC(=O)c1ccc2c(c1)c1c(C)c3cnccc3c(C)c1n2C,-81.8% (active)
14,COc1cccc(NC(=O)Cn2cc(CN3CCN(c4ccnc5cc(Cl)ccc45)CC3)nn2)c1,84.1%
15,O=C(CC(=O)c1ccccc1O)c1ccccc1,71.9%
16,COc1ccc(C2C(C#N)=C(/N=C/c3ccc(Cl)cc3)Oc3c2sc2c(C)cccc32)cc1 (stereo not given),21.4%
17,CC(=O)Nc1cc(C)ccc1C,76%
18,COc1ccc(NC(=O)Cn2c(=O)sc3c(-c4ccc(Cl)cc4)cc(-c4ccc(Cl)cc4)nc32)cc1,114%
19,CSc1nnc(C2=CC(=O)c3ccccc3C2=O)n1-c1ccccc1,82.6%
20,Cc1ccc2[nH]c(=O)cc(-n3nncc3COc3ccc(C=O)cc3)c2c1,114%

row,Structure (SMILES),growth
1,CCCCCCCCCCCCCCCCCCOc1ccc(CC(=O)OCC[N+]2(C)CCCCC2)cc1,92.2%
2,O=C(Nc1ccccc1)Nc1ncnc2c1ncn2-c1ccccc1,74.3%
3,N#Cc1c(-c2ccccn2)[nH]c(=S)[nH]c1=O,110%
4,Nc1ccccc1NC(=O)c1ccc(CCCC(=O)Nc2ccc(C3CC3N)cc2)cc1 (stereo not given),-4.41% (active)
5,Cc1cc(C)c(S(=O)(=O)Oc2ccccc2[N+](=O)[O-])c(C)c1,-0.215% (active)
6,COC(=O)[C@]12CC[C@@H](C)[C@H](C)[C@@H]1C1=CC[C@@H]3[C@@]4(C)C(c5cnco5)=C[C@@](C)(CO)C4=CC[C@@]3(C)[C@]1(C)CC2,17%
7,CC1CC(=O)C2=C(C1)Nc1ccc(Br)cc1CC2c1c[nH]c2ccc(Br)cc12 (stereo not given),-3.65% (active)
8,CCCCc1n(Cc2ccc3ccccc3n2)cc[n+]1Cc1ccc2ccccc2c1,-31.4% (active)
9,O=C(Nc1ccc(C2=NCCCN2)cc1)Nc1ccc(C2=NCCCN2)cc1,42.2%
10,C=C(C)[C@@H]1CC[C@]2(C(=O)N3CCN(C)CC3)CC[C@]3(C)[C@H](CC[C@@H]4[C@@]5(C)C/C(=C/c6ccc(C(F)(F)F)cc6)C(=O)C(C)(C)[C@@H]5CC[C@]43C)[C@@H]12,107%
11,CS(=O)(=O)c1ccc(-c2nn(-c3ccccc3)cc2/C=N/NC(=O)c2ccncc2)cc1,99%
12,CCN(CC)S(=O)(=O)c1ccc(S(=O)(=O)N2CCC[C@@H](C(=O)N3CCN(C(=O)OC(C)(C)C)CC3)C2)cc1,15.6%
13,Cc1cc(Nc2ccc(Cl)c(Cl)c2)nc(N)n1,54.5%
14,Oc1ccccc1O,91.1%
15,C#CCOC(=O)/C=C/c1cn(-c2ccccc2)nc1-c1ccc(OC)cc1,101%
16,O=C1OC2(c3ccccc31)c1ccc(O)c(O)c1Oc1c2ccc(O)c1O,96.8% and 113%
17,O=C(Nc1ccc(I)cc1)c1cc([N+](=O)[O-])ccc1O,9.76% (active)
18,COc1ccc(-c2cc(C(=O)Nc3nc4cc(C)c(C)cc4s3)nc3cc(-c4ccccc4)nn23)cc1OC,109%
19,O=c1c2ccccc2sc2c(N3CCCC3)nc3ccccc3c12,98.6%
20,CC1(C)CC(=O)c2c(nc3ccc(Cl)cc3c2-c2ccccc2)C1,92%
